Activity calls are given as the source filed them. Unless noted, no rule for the calls is given here.
Legend:
[1] = tested on: XIP peptide (Xip251-270) binding; experiment: small-molecule binders of XIP peptide, primary screen, biochemical, small-molecule microarray, fluorescence 635/667 nm, 0.1 µg/mL protein (AID 1182); settings: fluorescent protein binding, 635 nm, higher = more signal, called active from +8 up or from −8 down
XIP peptide (Xip251-270) = experiment: small-molecule binders of XIP peptide, primary screen, biochemical, small-molecule microarray, fluorescence 635/667 nm, 0.5 µg/mL protein (AID 1183); settings: small-molecule microarray binding, fluorescence 635 nm; higher = more signal
[2] = Plasmodium falciparum growth inhibition, primary screen, strain 3D7, DAPI fluorescence, 100 nL (AID 1184);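 also: parasites grown inside human red blood cells in medium with human serum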; settings: P. falciparum 3D7 growth, 3 d, higher = more signal
[3] = biological target: Homeobox protein Hox-A13 (Mus musculus) (UniProt Q62424); experiment: inhibitors of HoxA13-DNA binding, primary screen, biochemical, fluorescence polarization, labeled oligonucleotide (AID 1185); settings: 15 min, higher = more signal, called active from +8 up or from −8 down
Chain of Homeobox protein Hox-A13 (Mus musculus) (Q62424 whole entry, looked up): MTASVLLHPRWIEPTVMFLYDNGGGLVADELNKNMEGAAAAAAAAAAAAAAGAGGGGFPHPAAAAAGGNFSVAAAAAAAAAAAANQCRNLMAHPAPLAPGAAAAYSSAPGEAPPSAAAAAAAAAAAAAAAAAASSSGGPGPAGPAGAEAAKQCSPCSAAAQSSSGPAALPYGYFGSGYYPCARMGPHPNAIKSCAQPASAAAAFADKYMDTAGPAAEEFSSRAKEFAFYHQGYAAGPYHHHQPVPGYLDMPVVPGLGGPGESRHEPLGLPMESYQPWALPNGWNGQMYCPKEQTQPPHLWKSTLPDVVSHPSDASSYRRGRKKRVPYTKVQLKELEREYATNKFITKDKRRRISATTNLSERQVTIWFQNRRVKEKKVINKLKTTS

[4] = inhibitors of hydroxyurea-induced Chk1 phosphorylation, primary screen, imaging, HeLa, phospho-Chk1 antibody, percent positive cells (AID 1186); settings: hydroxyurea-induced phospho-Chk1 immunofluorescence imaging, higher = more signal
[5] = inhibitors of hydroxyurea-induced Chk1 phosphorylation, primary screen, imaging, HeLa, phospho-Chk1 nuclear intensity (AID 1187); settings: hydroxyurea-induced phospho-Chk1 immunofluorescence imaging, higher = more signal

| Structure (SMILES) | composite z-score [1] | composite z-score (XIP peptide (Xip251-270)) | z-score [2] | z-score [3] | z-score [4] | z-score [5] |
| --- | --- | --- | --- | --- | --- | --- |
| O=C1C2C=CC(C(O)c3ccc(F)cc3)N(Nc3ccccc3)C2C(=O)N1c1ccccc1 (stereo unspecified) | 0.669 (inactive) | -0.168 | 0.191 | -4.12 (inactive) | -0.125 (inactive) | -0.391 (inactive) |
| CCOC(=O)C[C@H]1[C@H](OC(=O)c2ccc(-c3ccccc3)cc2)[C@@H](NC(=O)Cc2ccc(OC)cc2)c2cc(OCCCO)ccc2N1C(=O)c1ccc2ccccc2n1 | -0.0562 (inactive) | 0.111 | 0.351 | -2.51 (inactive) | -0.42 (inactive) | -0.0198 (inactive) |
| COc1ccc([Si](C)(C)[C@@H]2[C@@H](CCn3cc([C@H](O)c4ccccc4)nn3)O[C@]3(C(=O)N(Cc4cccc(N5CCOC5=O)c4)c4ccccc43)[C@H]2C)cc1 | 0.672 (inactive) | 0.168 | -2.33 | -2.64 (inactive) | -0.862 (inactive) | 0.0282 (inactive) |
| Cc1ccc(S[C@]2(C(=O)NCCN3CCOCC3)CC(=O)N(Cc3cc(C(F)(F)F)cc(C(F)(F)F)c3)[C@@H]2c2ccc(CO)cc2I)cc1 | 0.476 (inactive) | 0.241 | 0.439 | -2.98 (inactive) | -0.064 (inactive) | -0.0538 (inactive) |
| CC(=CC1CCCCC1)[C@@H](NC(=O)c1ccc(C(F)(F)F)cc1)c1ccc(-c2ccccc2)cc1 | -0.138 (inactive) | -0.569 | -0.0178 | -1.48 (inactive) | 0.191 (inactive) | 0.498 (inactive) |
| CC(c1ccccc1)C(O)C1C=CC2C(=O)NC(=O)C2N1Nc1ccccn1 (stereo unspecified) | 0.197 (inactive) | 0.676 | 0.196 | -1.82 (inactive) | 0.651 (inactive) | 0.136 (inactive) |
| NC(=O)NCC#Cc1ccc2c(c1)[C@]1(C(=O)N2)[C@H](C(=O)NC[C@H](O)c2ccccc2)[C@H]2C(=O)O[C@H](c3ccccc3)[C@H](c3ccccc3)N2[C@@H]1c1ccc(O)cc1 | 5.26 (inactive) | 0.432 | 0.872 | -4.24 (inactive) | -0.0342 (inactive) | -0.468 (inactive) |
| N#Cc1ccc(NN2C(C(O)c3cccs3)C=CC3C(=O)N(c4ccccc4)C(=O)C32)cc1 (stereo unspecified) | 0.529 (inactive) | 0.477 | 0.407 | -2.34 (inactive) | 0.0213 (inactive) | -0.548 (inactive) |
| CCOC(=O)C1=CCC(C(C)(C)C)N(S(=O)(=O)c2ccc(C)cc2)C1 (stereo unspecified) | 0.548 (inactive) | 0.806 | -0.797 | -4.56 (inactive) | -1.42 (inactive) | -1.98 (inactive) |
| CC(C)CNC(=O)[C@@]1(c2ccc([N+](=O)[O-])cc2)CC(=O)N(CC23CC4CC(CC(C4)C2)C3)[C@@H]1c1ccc(CO)cc1I | 0.106 (inactive) | 0.719 | -0.534 | -3.42 (inactive) | -0.264 (inactive) | -0.135 (inactive) |
| O=C1O[C@@H](c2ccccc2)[C@@H](c2ccccc2)N2[C@@H](c3ccc(OCCO)cc3)[C@]3(C(=O)Nc4ccccc43)[C@@H](C(=O)Nc3nc4ccccc4s3)[C@H]12 | 0.615 (inactive) | 0.841 | -0.161 | 2.18 (inactive) | -0.469 (inactive) | -0.781 (inactive) |
| C=CC[C@]1(C(=O)N2CCOCC2)N=C(c2ccc(OCCCO)cc2)O[C@H]1c1ccccc1 | 0.661 (inactive) | 0.362 | -0.887 | -6.82 (inactive) | -0.274 (inactive) | -0.217 (inactive) |
| COc1ccc(C(O)C2C=CC3C(=O)N(c4ccccc4)C(=O)C3N2Nc2ccc([N+](=O)[O-])cc2)cc1OCc1ccccc1 (stereo unspecified) | 0.522 (inactive) | 0.891 | -0.303 | -1.46 (inactive) | -0.105 (inactive) | -1.67 (inactive) |
| COc1cc(C(O)C2C=CC3C(=O)N(c4ccccc4)C(=O)C3N2Nc2ccc(C#N)cc2)cc(OC)c1OC (stereo unspecified) | 1.42 (inactive) | 0.906 | 0.162 | -4.55 (inactive) | 0.859 (inactive) | 0.668 (inactive) |
| CC(C)N1CC=CC23O[C@@H]4C=CCOC(=O)[C@@H]4[C@H]2C(=O)N(CCO)[C@@H]3C1=O (stereo partly specified) | -0.145 (inactive) | -0.014 | 0.74 | -2.98 (inactive) | -0.514 (inactive) | -0.419 (inactive) |
| COCCOC(=O)N1C(=O)[C@@]2(c3cc(C#CCCO)ccc31)[C@H](c1ccccc1OCCO)N1[C@H](c3ccccc3)[C@H](c3ccccc3)OC(=O)[C@H]1[C@@H]2C(=O)N1CCN(c2ncccn2)CC1 | 0.377 (inactive) | 0.783 | -1.89 | -1.16 (inactive) | -0.0825 (inactive) | -0.157 (inactive) |
| N#Cc1ccc(NN2C(C(O)c3ccc([N+](=O)[O-])cc3)C=CC3C(=O)N(c4ccccc4)C(=O)C32)cc1 (stereo unspecified) | 0.311 (inactive) | 0.807 | 0.272 | -4.27 (inactive) | 0.446 (inactive) | 0.5 (inactive) |
| COC(=O)[C@@]1(Cc2ccc(F)cc2)[C@H]2c3cc(C(=O)N(C)C)n(CCc4ccccn4)c3C[C@H]2CN1C(=O)c1ccccc1 | 0.258 (inactive) | 0.234 | -1.21 | -2.89 (inactive) | -0.0308 (inactive) | 0.288 (inactive) |
| COCCOC(=O)N1C(=O)[C@@]2(c3cc(C#CCC(C(=O)OC)C(=O)OC)ccc31)[C@H](c1ccccc1OCCO)N1[C@H](c3ccccc3)[C@H](c3ccccc3)OC(=O)[C@H]1[C@@H]2C(N)=O | 0.547 (inactive) | 0.827 | -2.07 | -1.36 (inactive) | -0.192 (inactive) | -0.0971 (inactive) |
| [N-]=[N+]=NCc1ccccc1[C@@H]1OC(c2ccc(OCCCO)cc2)=N[C@]1(Cc1ccccc1N=[N+]=[N-])C(=O)NCc1ccccc1 | 0.304 (inactive) | 0.442 | -2.29 | 1.76 (inactive) | -0.76 (inactive) | -0.767 (inactive) |
| CN1C(=O)C2C=CC(C(O)c3ccccn3)N(Nc3ccccc3)C2C1=O (stereo unspecified) | 0.632 (inactive) | 0.325 | 0.0014 | -7.19 (inactive) | -0.827 (inactive) | -1.12 (inactive) |

From PubChem BioAssay
